Assay results published in PubChem BioAssay (NCI).
The panel holds about 83,000 compounds, 20% with a hit somewhere; the sample as a whole holds those more often.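 Step 1: grow cells in 96-well plates. Step 2: add test compound at a single concentration. Step 3: incubate 48 h. Step 4: record percent growth.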 Calls of active or inactive are those of the source. How the source made its calls: active means growth percent below 10; inactive means the rest.

Experiments:
Test in all cases: NCI-60 one-dose screen, 48 h (100 = growth as untreated, 0 = no growth, -100 = all killed)
Details in all cases: 10 µM unless noted
SR leukemia = test system: SR leukemia
RPMI-8226 leukemia = test system: RPMI-8226 leukemia
OVCAR-8 ovarian = test system: OVCAR-8 ovarian
OVCAR-5 ovarian = test system: OVCAR-5 ovarian
OVCAR-4 ovarian = test system: OVCAR-4 ovarian
SK-OV-3 ovarian = test system: SK-OV-3 ovarian
IGROV1 ovarian = test system: IGROV1 ovarian
HS 578T breast = test system: HS 578T breast
NCI/ADR-RES ovarian = test system: NCI/ADR-RES ovarian
OVCAR-3 ovarian = test system: OVCAR-3 ovarian

Measured: growth

COc1nc(/C=C\Nc2ccc3c(c2)OCCOCCOCCOCCO3)nc(OC)n1
inactive: SR leukemia 119% | RPMI-8226 leukemia 94.3% | OVCAR-8 ovarian 108% | OVCAR-5 ovarian 98.3% | OVCAR-4 ovarian 95.5% | SK-OV-3 ovarian 106% | IGROV1 ovarian 97.2% | HS 578T breast 89.9% | NCI/ADR-RES ovarian 93.7%

CC(C)(C)c1ccc(C(=O)N/N=C/c2ccc(O)cc2O)cc1
inactive: SR leukemia 19.8% | RPMI-8226 leukemia 28.6% | OVCAR-8 ovarian 17.4% | OVCAR-5 ovarian 34.4% | OVCAR-4 ovarian 22% | SK-OV-3 ovarian 23.2% | IGROV1 ovarian 20% | HS 578T breast 38.1%
active: NCI/ADR-RES ovarian 5.92%

CCOC(=O)c1c(NC(=O)c2ccccc2)sc2c3c(ccc12)OCN(C)C3
inactive: OVCAR-8 ovarian 28.5% | OVCAR-4 ovarian 61.8% | SK-OV-3 ovarian 88.5% | OVCAR-3 ovarian 52.1% | HS 578T breast 57.9%
active: SR leukemia -39.6% | RPMI-8226 leukemia -46.2% | OVCAR-5 ovarian -0.612% | NCI/ADR-RES ovarian 5.26%

Fc1cc2[nH]ncc2c2c3c(c(-c4cn[nH]c4C(F)(F)F)nc12)CCCC3
inactive: OVCAR-4 ovarian 24.1% | NCI/ADR-RES ovarian 45.6%
active: SR leukemia -30.2% | RPMI-8226 leukemia 8.27% | OVCAR-8 ovarian 6.94% | OVCAR-5 ovarian 4.77% | SK-OV-3 ovarian -24.5% | IGROV1 ovarian 0.245% | HS 578T breast -18.4%

COc1cc(O)c2c(=O)c3c(CC=C(C)C)cc(OC)c(O)c3oc2c1
inactive: SR leukemia 24.7% | RPMI-8226 leukemia 29.8% | OVCAR-8 ovarian 26.4% | OVCAR-5 ovarian 51.2% | OVCAR-4 ovarian 52.5% | SK-OV-3 ovarian 17% | HS 578T breast 36.1% | NCI/ADR-RES ovarian 16.1%
active: OVCAR-3 ovarian 1.93%

COCCOC(C)C(/C=N/NC(N)=S)=N/NC(N)=S (stereo unspecified)
inactive: SR leukemia 53.2% | RPMI-8226 leukemia 36.2% | OVCAR-8 ovarian 57.1% | OVCAR-5 ovarian 97.7% | SK-OV-3 ovarian 93.3% | IGROV1 ovarian 21.2% | HS 578T breast 83.3% | NCI/ADR-RES ovarian 52.7%
active: OVCAR-4 ovarian 9.81%

Cn1c(=O)[nH]c(=O)c2nc3c(nc21)-c1ccccc1C3=O
inactive: SR leukemia 100% | RPMI-8226 leukemia 108% | OVCAR-8 ovarian 105% | OVCAR-5 ovarian 99.6% | OVCAR-4 ovarian 102% | SK-OV-3 ovarian 111% | OVCAR-3 ovarian 107% | HS 578T breast 104% | NCI/ADR-RES ovarian 95.2%

COc1cc2c(c(OC)c1OC)C(=O)CC(c1cccc(C(=O)Nc3ccccc3Br)c1)O2 (stereo unspecified)
inactive: SR leukemia 64% | RPMI-8226 leukemia 68.7% | OVCAR-8 ovarian 91.8% | OVCAR-5 ovarian 96.5% | OVCAR-4 ovarian 70.6% | SK-OV-3 ovarian 95.4% | OVCAR-3 ovarian 97.6% | HS 578T breast 103% | NCI/ADR-RES ovarian 88.8%

Cc1ccc(-c2nc(SCC(=O)N3CCN(c4cc5c(cc4F)c(=O)c(C(=O)O)cn5C4CC4)CC3)nc(Cl)c2C#N)cc1
inactive: SR leukemia 103% | RPMI-8226 leukemia 104% | OVCAR-8 ovarian 106% | OVCAR-5 ovarian 96.4% | OVCAR-4 ovarian 108% | SK-OV-3 ovarian 89.2% | OVCAR-3 ovarian 109% | HS 578T breast 104% | NCI/ADR-RES ovarian 102%

Cc1ccc(S(=O)(=O)OC[C@]23CCC(C)(C)C[C@H]2C2=CC[C@@H]4[C@@]5(C)CCCNC(C)(C)[C@@H]5CC[C@@]4(C)[C@]2(C)CC3)cc1
inactive: RPMI-8226 leukemia 26.8% | OVCAR-5 ovarian 84.7% | OVCAR-4 ovarian 23.3% | SK-OV-3 ovarian 103% | OVCAR-3 ovarian 76.5% | HS 578T breast 85.3% | NCI/ADR-RES ovarian 52.3%
active: SR leukemia -27.3% | OVCAR-8 ovarian -13.7%

O=CN1N=C(c2cccc(Nc3ccnc4cc(Cl)ccc34)c2)CC1c1ccc(Cl)cc1 (stereo unspecified)
active: SR leukemia 8.98% | HS 578T breast 1.82% | NCI/ADR-RES ovarian 5.69%
inactive: RPMI-8226 leukemia 32.9% | OVCAR-8 ovarian 43.7% | OVCAR-5 ovarian 58.7% | OVCAR-4 ovarian 57.5% | SK-OV-3 ovarian 24.1% | IGROV1 ovarian 38.7%

COc1ccc(N=C2NN=C(c3c[nH]c4ccccc34)CS2)cc1OC
active: OVCAR-3 ovarian -9.06%
inactive: SR leukemia 93.6% | RPMI-8226 leukemia 17% | OVCAR-8 ovarian 71.7% | OVCAR-5 ovarian 74.6% | OVCAR-4 ovarian 69.2% | SK-OV-3 ovarian 67.7% | HS 578T breast 52.8% | NCI/ADR-RES ovarian 17.7%

O=C(NCCCCCCNC(=O)OCc1ccc2c(Cl)cc(Cl)c(O)c2n1)OCc1ccc2c(Cl)cc(Cl)c(O)c2n1
inactive: SK-OV-3 ovarian 42.9%
active: SR leukemia 4.84% | RPMI-8226 leukemia -17.4% | OVCAR-8 ovarian -32.6% | OVCAR-5 ovarian -89.6% | OVCAR-4 ovarian -56.9% | IGROV1 ovarian -88.3% | HS 578T breast -15.1% | NCI/ADR-RES ovarian -12.5%

Nc1ccc(Br)cc1C(F)(F)F
inactive: SR leukemia 112% | RPMI-8226 leukemia 115% | OVCAR-8 ovarian 100% | OVCAR-5 ovarian 94.9% | OVCAR-4 ovarian 124% | SK-OV-3 ovarian 103% | IGROV1 ovarian 114% | HS 578T breast 113% | NCI/ADR-RES ovarian 106%

CC(C)c1ccc2c(c1)CC[C@H]1[C@](C)(C(=O)OCC#CCN3CCCC3)CCC[C@]21C
inactive: SR leukemia 52.5% | RPMI-8226 leukemia 47.5% | OVCAR-8 ovarian 89% | OVCAR-5 ovarian 85.8% | OVCAR-4 ovarian 64.4% | SK-OV-3 ovarian 88.4% | IGROV1 ovarian 90.5% | HS 578T breast 87.6% | NCI/ADR-RES ovarian 82.2%

CCCOC(=O)Nc1nc2ccc(SCC)cc2s1
inactive: SR leukemia 25.9% | RPMI-8226 leukemia 85.1% | OVCAR-8 ovarian 94.7% | OVCAR-5 ovarian 102% | OVCAR-4 ovarian 94.2% | SK-OV-3 ovarian 95.8% | OVCAR-3 ovarian 76.9% | HS 578T breast 93.4% | NCI/ADR-RES ovarian 50.5%

CCOC(=O)NC(=S)n1oc(=O)c2ccccc21
inactive: SR leukemia 114% | RPMI-8226 leukemia 101% | OVCAR-8 ovarian 102% | OVCAR-5 ovarian 96.6% | OVCAR-4 ovarian 96.5% | SK-OV-3 ovarian 104% | OVCAR-3 ovarian 105% | HS 578T breast 104% | NCI/ADR-RES ovarian 105%

N=C(N)c1ccc(-c2ccc(-c3cc(Cl)cc(Cl)c3)s2)s1
active: SR leukemia -29.4% | RPMI-8226 leukemia -26% | OVCAR-8 ovarian -34.6% | OVCAR-5 ovarian 3.07% | OVCAR-4 ovarian -58% | OVCAR-3 ovarian -76.2% | NCI/ADR-RES ovarian -21.4%
inactive: SK-OV-3 ovarian 88.7% | HS 578T breast 87.6%

O=C(Nc1ccc(Nc2ccncc2)cc1)c1ccc(Nc2ccnc3ccc([N+](=O)[O-])cc23)cc1
inactive: RPMI-8226 leukemia 63.4% | OVCAR-8 ovarian 104% | OVCAR-5 ovarian 105% | OVCAR-4 ovarian 84.4% | SK-OV-3 ovarian 89.1% | OVCAR-3 ovarian 93.1% | HS 578T breast 110% | NCI/ADR-RES ovarian 106%
active: SR leukemia -14.2%

COc1ccc(/C=C2\c3cc(OC)c(OC)c(OC)c3CC[C@@H]2O)cc1F
active: SR leukemia 3.9% | NCI/ADR-RES ovarian 8.8%
inactive: RPMI-8226 leukemia 28.1% | OVCAR-8 ovarian 25.4% | OVCAR-5 ovarian 76.2% | OVCAR-4 ovarian 57% | SK-OV-3 ovarian 22.4% | IGROV1 ovarian 43% | HS 578T breast 37.3%

CN1c2ccccc2S(=O)(=O)n2c(SCC(=O)Nc3nc4ccc(F)cc4s3)nnc21
inactive: SR leukemia 59.8% | RPMI-8226 leukemia 70.1% | OVCAR-8 ovarian 97.4% | OVCAR-5 ovarian 113% | OVCAR-4 ovarian 112% | SK-OV-3 ovarian 112% | OVCAR-3 ovarian 124% | HS 578T breast 80.4% | NCI/ADR-RES ovarian 89.7%

Cc1nc2ccccc2c(/C=C/c2ccc(F)cc2)c1C(=O)/C=C/c1ccccc1
active: SR leukemia 8.92% | RPMI-8226 leukemia 1.46% | OVCAR-8 ovarian 2.09% | OVCAR-5 ovarian -22% | NCI/ADR-RES ovarian 2.57%
inactive: OVCAR-4 ovarian 36.4% | SK-OV-3 ovarian 56% | IGROV1 ovarian 13.6% | HS 578T breast 22.4%

CCOC(=O)CC[C@H](NC(=O)c1ccc(N(C)Cc2cnc3nc(N)nc(N)c3n2)c2ccccc12)C(=O)OCC
inactive: SR leukemia 31.8% | RPMI-8226 leukemia 23% | OVCAR-8 ovarian 23.9% | OVCAR-5 ovarian 55.6% | OVCAR-4 ovarian 91.1% | SK-OV-3 ovarian 50.7% | IGROV1 ovarian 24.5% | HS 578T breast 58% | NCI/ADR-RES ovarian 39.3%

COc1ccc(C2CC(c3ccccc3)=NN2C(=O)c2cc(OC)c(OC)c(OC)c2)cc1O (stereo unspecified)
inactive: SR leukemia 29.8% | OVCAR-8 ovarian 24.4% | OVCAR-5 ovarian 60.1% | OVCAR-4 ovarian 42% | SK-OV-3 ovarian 54.9% | HS 578T breast 23.5%
active: RPMI-8226 leukemia -20.5% | IGROV1 ovarian 3.37% | NCI/ADR-RES ovarian -11.9%

Cc1ccc(NC(=O)c2cc3ccccc3cc2O)c(C)c1
inactive: SR leukemia 76.8% | RPMI-8226 leukemia 29.4% | OVCAR-8 ovarian 109% | OVCAR-5 ovarian 96.9% | OVCAR-4 ovarian 74.4% | IGROV1 ovarian 80.4% | OVCAR-3 ovarian 66.4% | HS 578T breast 98.9% | NCI/ADR-RES ovarian 82.8%

O=C(/C=C/c1ccccc1Cl)c1cccc(OCCCCOc2cccc(C(=O)/C=C/c3ccccc3Cl)c2)c1
inactive: SR leukemia 81% | OVCAR-8 ovarian 99.9% | OVCAR-5 ovarian 101% | OVCAR-4 ovarian 106% | IGROV1 ovarian 92.8% | OVCAR-3 ovarian 112% | HS 578T breast 106% | NCI/ADR-RES ovarian 103%
active: RPMI-8226 leukemia -6.16%

O=C1C=CC2(O)OC/C(=C\c3ccccc3)C(O)=C2C1=O (stereo unspecified)
active: SR leukemia 6.55% | RPMI-8226 leukemia 0.943% | OVCAR-8 ovarian 8.41%
inactive: OVCAR-5 ovarian 29.3% | OVCAR-4 ovarian 30.4% | SK-OV-3 ovarian 86.6% | OVCAR-3 ovarian 11.7% | HS 578T breast 39% | NCI/ADR-RES ovarian 16.7%

CNCCCNc1nc2ccccc2c2c(=O)c3cc(Cl)ccc3sc12
active: SR leukemia -39.9% | RPMI-8226 leukemia -25.3% | OVCAR-3 ovarian 9.78%
inactive: OVCAR-8 ovarian 24.5% | OVCAR-5 ovarian 47.1% | OVCAR-4 ovarian 63.6% | SK-OV-3 ovarian 84.4% | HS 578T breast 59.9% | NCI/ADR-RES ovarian 44.3%

Nc1cc(C(=O)O)cc(-n2c(O)c(C=C3N=c4ccccc4=N3)sc2=S)c1
inactive: SR leukemia 121% | RPMI-8226 leukemia 100% | OVCAR-8 ovarian 103% | OVCAR-5 ovarian 99% | OVCAR-4 ovarian 101% | SK-OV-3 ovarian 99.9% | OVCAR-3 ovarian 106% | HS 578T breast 103% | NCI/ADR-RES ovarian 103%
